Among all 5,500 compounds or so, about 2,000 (36%) were called active. Another 18% or so got no clear call; they are omitted. Cut-off read from the data, not from the text of the source: active = normalized growth mostly below about 0.91 (no sharp cut-off); inconclusive = no clear call, values can overlap the other calls; inactive = mostly above about 0.92. Some of the results follow.
Assay: chemical genetic growth profiling, strain panel (AID 1159580);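 note: tested at 20 µM; growth read once vehicle control cultures reached saturation at 30 °C; 1 = growth at the plate median or of vehicle wells; lower values mean less growth of the strain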
Conditions: S. cerevisiae deletion strains, growth OD
[1] = locus YDL101C, strain DUN1, active compounds read low
[2] = locus YHR030C, strain SLT2, active compounds read low

Measured: normalized growth

Cc1nn(C)c(C)c1[N+](=O)[O-]
inactive: locus YAL013W, strain DEP1, active compounds read low 0.996 | locus YBR229C, strain ROT2, active compounds read low 1.03 | [1] 0.992 | locus YDL134C, strain PPH21, active compounds read low 1 | locus YDR150W, strain NUM1, active compounds read low 0.939 | locus YEL061C, strain CIN8, active compounds read low 1 | locus YGR078C, strain PAC10, active compounds read low 0.999 | locus YGR229C, strain SMI1, active compounds read low 1.01 | [2] 1.01 | locus YHR087W, strain rtc3, active compounds read low 1.02 | locus YJR043C, strain POL32, active compounds read low 0.997 | locus YJR075W, strain HOC1, active compounds read low 0.988 | locus YKL190W, strain CNB1, active compounds read low 1 | locus YLR039C, strain RIC1, active compounds read low 0.998 | locus YLR058C, strain SHM2 (second series), active compounds read low 1.01 | locus YLR085C, strain ARP6, active compounds read low 1.02 | locus YLR262C, strain YPT6, active compounds read low 0.993 | locus YML094W, strain GIM5, active compounds read low 0.994 | locus YMR219W, strain ESC1, active compounds read low 1.02 | locus YMR307W, strain GAS1, active compounds read low 0.994 | locus YNL128W, strain TEP1, active compounds read low 1.01 | locus YNL153C, strain GIM3, active compounds read low 1 | locus YNL298W, strain CLA4 (second series), active compounds read low 1.01 | locus YNL322C, strain KRE1, active compounds read low 0.996 | locus YNR030W, strain Alg12, active compounds read low 1.02 | locus YOL006C, strain TOP1, active compounds read low 1.05 | locus YPL055C, strain LGE1, active compounds read low 0.867 | locus YPL241C, strain CIN2, active compounds read low 1 | locus YPR135W, strain CTF4, active compounds read low 1.03

Cc1nn(C)c(C(=O)Sc2ccc(OC(F)(F)F)cc2)c1[N+](=O)[O-]
active: [2] 1.25 [resistant] | locus YLR113W, strain HOG1, active compounds read low 0.834
inactive: locus YAR019C, strain CDC15, active compounds read low 0.977 | locus YBL105C, strain PKC1, active compounds read low 0.974 | locus YBR135W, strain CKS1, active compounds read low 0.969 | locus YBR136W, strain MEC1, active compounds read low 0.984 | locus YBR160W, strain CDC28, active compounds read low 0.977 | locus YDL017W, strain CDC7, active compounds read low 0.977 | locus YDL028C, strain MPS1, active compounds read low 0.985 | [1] 0.978 | locus YDL108W, strain KIN28, active compounds read low 0.98 | locus YDL132W, strain cdc53, active compounds read low 0.952 | locus YDL214C, strain PRR2, active compounds read low 0.946 | locus YDR052C, strain DBF4, active compounds read low 0.983 | locus YDR054C, strain cdc34, active compounds read low 0.952 | locus YDR226W, strain ADK1, active compounds read low 0.982 | locus YDR477W, strain SNF1, active compounds read low 0.993 | locus YER123W, strain YCK3, active compounds read low 0.895 | locus YER133W, strain GLC7, active compounds read low 1 | locus YFL009W, strain cdc4, active compounds read low 0.965 | locus YFL029C, strain CAK1, active compounds read low 0.978 | locus YFR003C, strain YPI1, active compounds read low 0.978 | locus YFR019W, strain FAB1, active compounds read low 0.972 | locus YFR028C, strain CDC14, active compounds read low 0.987 | locus YGR040W, strain KSS1, active compounds read low 1.03 | locus YGR052W, strain FMP48, active compounds read low 0.988 | locus YGR092W, strain DBF2, active compounds read low 0.939 | locus YHR079C, strain IRE1, active compounds read low 0.977 | locus YHR082C, strain KSP1, active compounds read low 0.947 | locus YHR205W, strain SCH9, active compounds read low 0.611 | locus YIL147C, strain SLN1, active compounds read low 0.985 | locus YJL095W, strain BCK1, active compounds read low 0.947 | locus YJL128C, strain PBS2, active compounds read low 0.87 | locus YJL157C, strain FAR1, active compounds read low 0.978 | locus YJR016C, strain ILV3, active compounds read low 0.977 | locus YJR066W, strain TOR1 (second series), active compounds read low 1.02 | locus YJR066W, strain TOR1, active compounds read low 0.936 | locus YKL048C, strain ELM1, active compounds read low 0.989 | locus YKL067W, strain YNK1, active compounds read low 0.96 | locus YKL101W, strain HSL1, active compounds read low 0.985 | locus YKL193C, strain SDS22, active compounds read low 0.975 | locus YKL203C, strain TOR2, active compounds read low 1.13 | locus YLR133W, strain CKI1, active compounds read low 0.949 | locus YLR403W, strain SFP1, active compounds read low 0.99 | locus YML070W, strain DAK1, active compounds read low 0.959 | locus YMR001C, strain CDC5, active compounds read low 0.979 | locus YMR205C, strain PFK2 (second series), active compounds read low 0.965 | locus YMR277W, strain FCP1, active compounds read low 0.968 | locus YNL006W, strain LST8, active compounds read low 0.974 | locus YNL020C, strain ARK1, active compounds read low 0.95 | locus YNL161W, strain CBK1, active compounds read low 0.98 | locus YNL183C, strain NPR1, active compounds read low 1.04 | locus YNL207W, strain RIO2, active compounds read low 0.989 | locus YNL222W, strain SSU72, active compounds read low 0.976 | locus YNL307C, strain MCK1 (second series), active compounds read low 0.918 | locus YOL078W, strain AVO1, active compounds read low 0.972 | locus YOL136C, strain PFK27, active compounds read low 0.935 | locus YOR061W, strain CKA2, active compounds read low 0.95 | locus YOR119C, strain RIO1, active compounds read low 1.11 | locus YOR231W, strain MKK1, active compounds read low 0.884 | locus YOR329C, strain SCD5, active compounds read low 0.982 | locus YPL031C, strain PHO85, active compounds read low 1.01 | locus YPL153C, strain RAD53, active compounds read low 1.03 | locus YPL204W, strain HRR25, active compounds read low 1.06 | locus YPL209C, strain IPL1, active compounds read low 0.981 | locus YPL256C, strain CLN2, active compounds read low 0.952 | locus YPR025C, strain CCL1, active compounds read low 0.981 | locus YPR106W, strain ISR1, active compounds read low 0.959 | locus YPR111W, strain DBF20, active compounds read low 0.932 | strain NNK1, active compounds read low 0.955 | strain TSCII, active compounds read low 0.982

From PubChem BioAssay AID1159580 (chemical genetic matrix, 2015)
